Source: PubChem BioAssay (NCI)
“And” between values parts separate entries of the source, which are not always exact repeats. Identical values can stand only once. The panel holds about 79,000 compounds, 15% with a hit somewhere; the sample as a whole holds those more often. The source made the active and inactive calls. Cut-off read from the data, not from the text of the source: active = growth inhibition above about 70%; inactive = the rest.

Tests used:
[1] = NCI Yeast Anticancer Drug Screen. Data for the rad50 strain (AID 155);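 note: 0% = growth of vehicle-only cultures of the same strain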; conditions: S. cerevisiae rad50 strain growth inhibition, hits give high values; at 50.0 µM unless noted
Summary of the method: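 Relative growth inhibition (compound vs vehicle) was measured in yeast with a defined repair-gene alteration.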

[2] = NCI Yeast Anticancer Drug Screen. Data for the mec2-1 strain (AID 157); conditions: S. cerevisiae mec2-1 strain, hits give high values; at 50.0 µM unless noted
Summary of the method: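 Test agents were screened against the mec2-1 yeast strain, with defined DNA repair or cell cycle alteration. Growth was scored as inhibition against vehicle-only controls.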

[3] = NCI Yeast Anticancer Drug Screen. Data for the sgs1 mgt1 strain (AID 161);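 note: 0% = growth of cultures given vehicle only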; conditions: S. cerevisiae sgs1 mgt1 strain, hits give high values; at 50.0 µM unless noted
Summary of the method: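 Read-out: growth inhibition vs vehicle controls. Cells: mutant yeast strain deficient in DNA damage repair.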

[4] = NCI Yeast Anticancer Drug Screen. Data for the cln2 rad14 strain (AID 165);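 note: 0% = growth equal to vehicle treated cultures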; conditions: S. cerevisiae cln2 rad14 strain, hits give high values; at 50.0 µM unless noted
Summary of the method: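 Growth of compound-exposed yeast (cln2 rad14 genotype) measured and expressed as inhibition relative to vehicle.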

[5] = NCI Yeast Anticancer Drug Screen. Data for the bub3 strain (AID 167); conditions: S. cerevisiae bub3 mutant strain, hits give high values; at 50.0 µM unless noted
Summary of the method: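 Screening used yeast with an engineered genetic alteration affecting cell cycle control. Compound-exposed cultures were compared with vehicle cultures, and reduced growth was taken as inhibition.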

[6] = NCI Yeast Anticancer Drug Screen. Data for the mlh1 rad18 strain (AID 175); conditions: S. cerevisiae mlh1 rad18 strain growth inhibition, hits give high values; at 50.0 µM unless noted
Summary of the method: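 In this whole-cell yeast screen, a strain with altered DNA damage repair is challenged with compound, and its growth is measured against matched vehicle-treated controls.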

Measured: growth inhibition

CCC(NN)C(=O)O (stereo not drawn)
inactive: [1] 5.45% | [2] -14.1% | [3] -33.6% | [4] -26% | [5] -9.5% | [6] -5.35%

CC(O)CNC1=CC(=O)C(=O)c2ccccc21 (stereo not drawn)
inactive: [1] -13.3% | [2] -26.1% | [3] 4.8% | [4] 4.3% | [5] 20.4% | [6] -20.6%

Cc1c(NC(=S)NC(=O)c2ccc([N+](=O)[O-])cc2)c(=O)n(-c2ccccc2)n1C
inactive: [1] 19.6% | [2] 5.7% | [3] 16.2% | [4] 17.9% | [5] 32.9% | [6] 18.6%

O=C1CSC(c2ccccc2Cl)N1c1n[nH]c(=S)s1 (stereo not drawn)
inactive: [1] -13.8% | [2] -17.6% | [3] -9.5% | [4] -55% | [5] -23.6% | [6] 1%

O=C(O)/C(=C/c1cccc(Cl)c1)c1ccc(Cl)cc1
inactive: [1] 0.85% | [2] -10.8% | [3] 0.7% | [4] -51.8% | [5] 2.4% | [6] -0.75%

CCOC(=O)/C(=N/Nc1ccc(Cl)cc1)N1C(=S)C=C(C)NN(C)C1=S
inactive: [1] -6.35% | [2] -13.4% | [3] -22.1% | [4] -6.4% | [5] -4.8% | [6] 8.15%

NC(=S)Nc1ccc(-c2ccccc2)cc1
inactive: [1] 17.4% | [2] 25.9% | [3] 49.1% | [4] -1.65% | [5] 22.8% | [6] 40.3%

N.N.O=P([O-])([O-])C1(P(=O)([O-])[O-])CCCCCN1.[Pt+2]
inactive: [1] 13.6% | [2] 22.4% | [3] -5.05% | [4] 6.25% | [5] 23.7% | [6] 11.2%

Cc1ccc(S(=O)(=O)N2CCCSCC2)cc1
inactive: [1] -11.6% | [2] -6.7% | [3] -17.5% | [4] -6.95% | [5] -11.6% | [6] -16.1%

C=CC(C)(C)c1c(OC)cc(-c2ccccc2)oc1=O
inactive: [1] -7.65% | [2] -34.4% | [3] 29.6% | [4] -23% | [5] 20.6% | [6] -9.9%

COc1c(OC2OC(CO)C(O)C(O)C2O)cc2c(c1OC)-c1ccc(OC)c(=O)cc1[C@@H](NC(C)=O)CC2 (stereo partly drawn)
inactive: [1] -4.2% | [2] 9.6% | [3] 3.8% | [4] 3.65% | [5] -0.1% | [6] 8.05%

Cc1c(Cl)cc(Cl)c2c1C(=O)CC(C)O2 (stereo not drawn)
inactive: [1] 20.4% | [2] 7.4% | [3] -0.4% | [4] -17.2% | [5] -14.5% | [6] 18.8%

CN(C)CC(C(=O)/C=C/c1ccccc1)C(C)(C)C (stereo not drawn)
inactive: [1] -10.4% | [2] -21.9% | [3] -16.2% | [4] 11.6% | [5] -11% | [6] -38.3%

COc1ccc(/C=C2\N=C3N(Cc4ccccc4)C=C(N)N3C2=O)cc1
inactive: [1] 2.65% | [2] -6.1% | [3] 15.8% | [4] -6.55% | [5] 17.8% | [6] 9.75%

O=C(C1=CCCCC1)c1ccc(-c2ccccc2)cc1
inactive: [1] -4.25% | [2] 11.2% | [3] 2.25% | [4] -14.6% | [5] -6.15% | [6] 4.65%

O=C(Nc1noc(-c2ccccc2)n1)c1ccccc1CNc1noc(-c2ccccc2)n1
inactive: [1] -7.75% | [2] -4.85% | [3] 0.8% | [4] -10.8% | [5] -6.7% | [6] 0%

CC(C)CNC(=O)c1ccccc1Cl
inactive: [1] -22.9% | [2] 20.1% | [3] -5.4% | [4] -32.4% | [5] 2.55% | [6] -11.1%

CCOC(=O)c1ccc(Cn2c(C)cc(=O)n(Cc3ccc(C(=O)OCC)cc3)c2=O)cc1
inactive: [1] 0.25% | [2] -14.1% | [3] -9.9% | [4] -27.6% | [5] 4.05% | [6] -7.7%

CN1C(=O)C(c2c[nH]c3ccccc23)N(C)C(=O)C1c1c[nH]c2ccccc12 (stereo not drawn)
inactive: [1] -29.9% | [2] -10.8% | [3] -79.5% | [4] -20.1% | [5] -27.9% | [6] -20%

Nc1c(Cl)ncnc1NCc1ccco1
inactive: [1] 5.25% | [2] -4.2% | [3] -13.8% | [4] -13.8% | [5] -1.05% | [6] -7.85%

O=[N+]([O-])c1ccc(Sc2ncnc3c2ncn3C2OC(CO)C(O)C2O)c2nonc12 (stereo not drawn)
inactive: [1] 3.05% | [2] -12.4% | [3] -2.4% | [4] 16.1% | [5] -2.95% | [6] 33.2%

Brc1ccc(SSc2ccc(Br)cc2)cc1
inactive: [1] -12.8% and 3.2% | [2] 13.1% and -10.3% | [3] 3.45% and 5.3% | [4] -18.4% and -5.5% | [5] -3.15% and 9.8% | [6] 18.8% and 2.65%

COC(=O)C1(c2ccccc2)N=C(c2ccc(C)cc2)ON1c1ccccc1 (stereo not drawn)
inactive: [1] -5.95% | [2] 7.05% | [3] -7.85% | [4] 12.7% | [5] -1% | [6] 10.1%

CCOC(=O)CC(CC(=O)OCC)NC(=O)c1ccc(N(C)C(=O)OCc2ccccc2)cc1
inactive: [1] 40.1% | [2] 5.55% | [3] 34.9% | [4] 32.9% | [5] 14.7% | [6] 39.9%

C=C(C)[C@H]1CC(=O)[C@@]2(C)C[C@H]3O[C@]3(C)CC/C=C(\C)CC[C@H]12
inactive: [1] 20.2% | [2] 14.4% | [3] 33.2% | [4] 15.1% | [5] 31.1% | [6] 51.5%

CC1(C)OC(=O)N=C1c1ccccc1Cl
inactive: [1] -18.1% | [2] -18.4% | [3] -11.3% | [4] -11.4% | [5] -15.6% | [6] 7.65%

Cc1nc2ccncc2[nH]1
inactive: [1] -7.7% | [2] -1.3% | [3] -17.4% | [4] 0.05% | [5] -10.6% | [6] -8.2%

O=C(c1ccc(-c2ccccc2)cc1)c1ncc(-c2ccc(-c3ccccc3)cc2)[nH]1
inactive: [1] 15.5% | [2] 10.7% | [3] 17.1% | [4] -4% | [5] 19.1% | [6] 21.3%

COc1cc(OC)c(-c2nc3ccccc3c(=O)o2)cc1OC
inactive: [1] 4.9% | [2] 1% | [3] -3.65% | [4] 0.9% | [5] -0.75% | [6] 7.75%

COc1ccc2c(c1)CCN1CCCc3ccccc3C21 (stereo not drawn)
inactive: [1] 22.4% | [2] 2.75% | [3] 6.3% | [4] 25.8% | [5] 14.8% | [6] -5.75%

CCCSCCC(NC(=O)c1ccccc1)C(=O)O (stereo not drawn)
inactive: [1] -14.6% | [2] -10% | [3] -10.1% | [4] -12.9% | [5] -15.2% | [6] -26.4%

CCOc1ccc2nc(NC(=O)C(=O)C(c3cnc4ccccc4n3)[N+](=O)[O-])sc2c1 (stereo not drawn)
inactive: [1] 23.6% | [2] -13.4% | [3] 24.4% | [4] 8.95% | [5] -22.4% | [6] 13.8%

O=c1[nH]c(=O)n(C2OC(CO)C(O)C2O)c2ccccc12 (stereo not drawn)
inactive: [1] 8.3% | [2] -6.4% | [3] -8% | [4] -2% | [5] -5.45% | [6] 3.8%

COS(=O)(=O)N(C)c1nc(N(C)C)nc(N(C)C)n1
inactive: [1] -2.25% | [2] -12.2% | [3] -1.2% | [4] 22.9% | [5] 3.95% | [6] -0.95%

Clc1ccc2[nH]ncc2c1
inactive: [1] 8.9% | [2] -36.1% | [3] -5.9% | [4] -7.95% | [5] 7.55% | [6] 18.1%

CCOC(=O)c1nc2ccccc2nc1NCc1cc(OC)c(OC)c(OC)c1
inactive: [1] -14.9% | [2] -11.9% | [3] -10.8% | [4] 5.65% | [5] -7.9% | [6] -29.4%

COC(=O)C1=CN(CCc2ccc(O)cc2)C(=O)C2C1CC(O)C2C (stereo not drawn)
inactive: [1] 5.6% | [2] -6.2% | [3] 1.2% | [4] -2.2% | [5] -4.55% | [6] -10.2%

CC(=O)OC(C(N)=O)c1ccccc1 (stereo not drawn)
inactive: [1] -0.7% | [2] -0.7% | [3] -3.3% | [4] -9.7% | [5] 3.45% | [6] -2.95%
